In experiment [1] the test system is KB-3-1. Kind of experiment: Cytotoxic Profiling of Annotated Libraries Using Quantitative High-Throughput Screening (AID 1296008). Also: potency is read from the fitted curve at half-maximal effect. As to max response: % is scaled to controls: 0 for no effect and ±100 for the full control effect. The note with it: Five cell lines viability, CellTiter-Glo ATP luminescence, 48-72 h; max response: active compounds read low. The gist of the method: (§1)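 Cells exposed to compounds for 48 or 72 hr at 37 degrees Celsius. Viability read as ATP-coupled luminescence with CellTiter-Glo after 10 min at room temperature.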
(In general: Cellular ATP, detected with luciferase, serves as a proxy for viable cell number.)

The test system of experiment [2] is NIH3T3. The description is as above. To be noted: Five cell lines viability, CellTiter-Glo ATP luminescence, 48-72 h; max response: active compounds read low. The gist of the method:
as §1

The subject of experiment [3] is CRL-7250. Kind of experiment: qHTS assay to identify novel small-molecules to repurpose for Merkel cell carcinoma treatment (AID 1296009). To be noted: MCC and control cell lines, CellTiter-Glo viability, 72 h; at 44.8 µM (top of the series) unless noted. The procedure, abridged:
(§2)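 Dose-response viability screen; 72 hr exposure at 37 degree celsius; CellTiter-Glo added, 10 min room temperature, luminescence read; RLUs scaled between no-cell and DMSO wells.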

In experiment [4] the test system is HACAT. The experiment is described as above. To be noted: MCC and control cell lines, CellTiter-Glo viability, 72 h; at 44.8 µM (top of the series) unless noted. The gist of the method:
as §2

The test system of experiment [5] is HEK293T. The experiment is described as above. To be noted: MCC and control cell lines, CellTiter-Glo viability, 72 h; at 44.8 µM (top of the series) unless noted. The procedure, abridged:
as §2

SMILES strings stand for the structures. Several values for one entry are separate records, joined by “and”; a condition that tells them apart may be missing. Equal values may be shown once. Results filed as inconclusive are left out. A number with no mark means an inactive call. Activity calls are given as the source filed them. Calls follow the shape of the dose curve; as a rule, active = well fitted inhibition curve with a large enough effect; inconclusive = small, poorly fitted or top-dose-only effect; inactive = flat fitted curve, though single readings scatter.
Also: nearly all actives have a fitted effect of over 60% in size.

`CCC/C=C/C=C/C(=O)O[C@H]1/C(=C/C(=O)OC)C[C@H]2C[C@H]([C@@H](C)O)OC(=O)C[C@H](O)C[C@@H]3C[C@H](OC(C)=O)C(C)(C)[C@](O)(C[C@@H]4C/C(=C/C(=O)OC)C[C@H](/C=C/C(C)(C)[C@]1(O)O2)O4)O3`: the max response in experiment [1] was 0.184%.
The same measure, in the same setting: next, `NCC[C@H](O)C(=O)N[C@@H]1C[C@H](N)[C@@H](O[C@H]2O[C@H](CN)[C@@H](O)[C@H](O)[C@H]2N)[C@H](O[C@@H]2O[C@H](CO)[C@@H](O)[C@H]2O)[C@H]1O`: 11%; `ClC(Cl)(Cl)Cl`: -1.06%; `Clc1ccccc1Cl`: 4.39%.
On the same count and under the same terms, next, `C[C@@H](Cc1ccccc1)NCCC(c1ccccc1)c1ccccc1`: -4.5%; `COc1ccc(OC)c([C@@H](O)[C@H](C)N)c1`: -0.699%; `N#CN`: -5.54%.
The same measure, in the same setting: next, `Clc1ccc(C(Cn2ccnc2)OCc2csc3c(Cl)cccc23)c(Cl)c1` (stereo not drawn): -3.27%; `CCOC(=O)/C=C(C)/C=C/C[C@@H](C)CCCC(C)C`: 3.85%.
Turning to `O=Cc1ccco1`, in experiment [1], the max response is 3.99%.
Still for that read-out and setting: then `CCC(C)(S(=O)(=O)CC)S(=O)(=O)CC`, with -12.7%.
Still for that read-out and setting: next, `ClC=C(Cl)Cl`: -14.2%; `CN(C)CCCCCCN(C)C` (tested in a mixture with another compound): 0.743%.
Same read-out and setting: next, `c1cc2c(c(NC3=NCCN3)c1)CCCC2`: -8.19%; `CCC1(C)CC(=O)NC(=O)C1`: 4.64%.
Consider `CCC(N)Cc1c[nH]c2ccccc12` (stereo not drawn), for which the max response in experiment [1] is 3.31% and -1.82%.
On the same count and under the same terms, then `CCOC(=O)c1ccccc1C(=O)OCC`, with -4.85%.
For `C[C@@H]1[C@@H]2Cc3ccc(O)cc3[C@@]1(C)CCN2CC1CC1`, the max response in experiment [1] was -3.25%.
Still for that read-out and setting: then `CCN1C[C@]2(COC)[C@H](O)C[C@H](OC)[C@@]34[C@@H]5C[C@@]6(O)[C@H](OC(=O)c7ccccc7)[C@@H]5[C@@](OC(C)=O)([C@@H]([C@H](OC)[C@H]23)[C@@H]14)[C@@H](O)[C@@H]6OC`, with 2.56%.
On the same count and under the same terms, next, `O=C1CCCCC1CN1CCCCC1` (stereo not drawn): 4.12%; `CC(N)Cc1ccc(O)cc1` (stereo not drawn): -5.37%.
For `O=C1CN(O)C(c2ccccc2)=c2cc(Cl)ccc2=N1`, the max response in experiment [1] is -7.95%.
The same measure, in the same setting: next, `[Cl-].[Cl-].[Hg+2]`: -9.23%; `CCCCCc1cc(O)c2c(c1)OC(C)(C)[C@@H]1CCC(C)=C[C@@H]21`: -12.3%.
The same measure, in the same setting: then `O=C(NCNC(=O)NC1C(=O)NC(=O)N1CO)NC1C(=O)NC(=O)N1CO` (stereo not drawn), with 2.87%; and `CCNCC(O)c1cccc(O)c1` (stereo not drawn), with 6.6%.
As to `C[C@H]1CC[C@]2(NC1)O[C@H]1C[C@H]3[C@@H]4CC[C@H]5C[C@@H](O)CC[C@]5(C)[C@H]4CC[C@]3(C)[C@H]1[C@@H]2C`, in experiment [1], the max response is -2.2%.
For the compound `CNC(=O)OCC[N+](C)(C)C`, in experiment [1], the max response is 5.31%.
Same read-out and setting: then `CNc1ccc(C(=O)CC(O)CCC(C)C2OC(=O)CC(O)CC(=O)CC(O)CC(O)CC(O)CC(O)CC3(O)CC(O)C(C(=O)OC)C(CC(O[C@@H]4O[C@H](C)[C@@H](O)[C@H](N)[C@@H]4O)/C=C/C=C/C=C/C=C/C=C/C=C/C=C/C2C)O3)cc1` (stereo partly drawn), with -0.469%; and `CC1(C)[C@H](C=C(Cl)Cl)[C@H]1C(=O)OCc1c(F)c(F)cc(F)c1F`, with -0.195%.
The same measure, in the same setting: next, `CCCC(=O)OC(C(Cl)(Cl)Cl)P(=O)(OC)OC` (stereo not drawn): -2.33%.
Same read-out and setting: then `N#CC1(N2CCCCC2)CCCCC1`, with 9.38%; and `CN(C)[C@@H]1C(=O)C(C(N)=O)=C(O)[C@@]2(O)C(=O)C3=C(O)c4c(O)ccc(Cl)c4[C@@](C)(O)[C@H]3C[C@@H]12`, with 2.99%.
Take `C[C@]12CC[C@H](O)C[C@H]1CC[C@@H]1[C@@H]2CC[C@]2(C)[C@@H](c3ccc(=O)oc3)C[C@H]3O[C@]132`: the Potency in experiment [1] was 1.84 µM (active).
For the compound `CC(=O)OO`, the max response in experiment [1] was 2.94%.
As for `CC(=O)O[C@H]1C[C@H](O[C@H]2[C@@H](O)C[C@H](O[C@H]3[C@@H](O)C[C@H](O[C@H]4CC[C@@]5(C)[C@H](CC[C@@H]6[C@@H]5C[C@@H](O)[C@]5(C)[C@@H](C7=CC(=O)OC7)CC[C@]65O)C4)O[C@@H]3C)O[C@@H]2C)O[C@H](C)[C@H]1O[C@@H]1O[C@H](CO)[C@@H](O)[C@H](O)[C@H]1O`, the Potency in experiment [1] is 0.164 µM (active).
`Clc1ccc(C2(Cn3cncn3)OCCO2)c(Cl)c1`: the max response in experiment [1] was 4.69%.
The same measure, in the same setting: next, `C=CCN=C=S`: -2.35%.
On to `C=C[C@H]1CN2CC[C@H]1C[C@H]2[C@H](OC(=O)OCC)c1ccnc2ccc(OC)cc12`, for which the max response in experiment [1] is 4.99%.
For the compound `C[C@]12CCC(=O)C=C1C=C[C@@H]1[C@@H]2CC[C@@]2(C)[C@H]1CC[C@@]2(O)CCC(=O)O`, the max response in experiment [1] was 17.7%.
Same read-out and setting: then `CCON=O`, with -2.91%.
The same measure, in the same setting: next, `O=C(CCl)c1ccc(Oc2ccc(C(=O)CCl)cc2)cc1`: 0.148%.
The same measure, in the same setting: next, `c1ccc(C2(N3CCCC3)CCCCC2)cc1`: 2%.
On to `CC(=O)O[C@H]1C[C@H](O[C@H]2[C@@H](O)C[C@H](O[C@H]3[C@@H](O)C[C@H](OC4CC[C@@]5(C)[C@H](CC[C@@H]6[C@@H]5CC[C@]5(C)[C@@H](C7=CC(=O)OC7)CC[C@]65O)C4)O[C@@H]3C)O[C@@H]2C)O[C@H](C)[C@H]1O[C@@H]1O[C@H](CO)[C@@H](O)[C@H](O)[C@H]1O` (stereo partly drawn), for which the Potency in experiment [1] is 0.206 µM (active).
Take `CC[N+](C)(CC)CCOC(=O)C(O)(c1ccccc1)c1ccccc1`: the max response in experiment [1] was -0.181%.
For the compound `CCC1(c2ccccc2)C(=O)NC(=O)N(C(=O)c2ccccc2)C1=O` (stereo not drawn), in experiment [1], the max response was -9.95%.
Take `Clc1ccc(Cl)cc1`: in experiment [1], the max response was 0.597%.
The same measure, in the same setting: then `O[C@H]1[C@H]2[C@H](O)CCCN2C[C@H]1O`, with -14%; and `O=C(C[C@@H]1NCCC[C@H]1O)Cn1cnc2cc(Br)c(Cl)cc2c1=O`, with -0.356%.
On the same count and under the same terms, then `COC(=O)[C@@H]1[C@H]2CC[C@@H](C[C@H]1OC(=O)c1ccccc1)N2C`, with 0.336%; and `ClC1C(Cl)C(Cl)C(Cl)C(Cl)C1Cl` (stereo not drawn), with 2.37%; and `CCC1(c2ccccc2)C(=O)NC(=O)NC1=O`, with 3.43%.
Same read-out and setting: then `CC(C)CCC(=O)O[C@H]1CC[C@H]2[C@@H]3CCC4=CC(=O)CC[C@]4(C)[C@H]3CC[C@]12C`, with 19.3%; and `CCC1(CC)C(=O)NC(=O)N(C)C1=O`, with -2.91%.
As for `C=CCN(C1=NCCN1)c1c(Cl)cccc1Cl`, in experiment [1], the max response is 1.74%.
Still for that read-out and setting: next, `O=[N+]([O-])c1ccccc1`: 12.1%; `C[C@H]1CCC[C@H](O)CCCCCc2cc(O)cc(O)c2C(=O)O1`: 2.03%.
Still for that read-out and setting: then `Oc1cc(Cl)c(Cl)cc1Cl`, with 0.226%; and `O=C(NC(=O)c1c(F)cccc1F)Nc1ccc(Cl)c(Oc2ncc(C(F)(F)F)cc2Cl)c1`, with -5.7%; and `CCC(=O)O[C@@](Cc1ccccc1)(c1ccccc1)[C@@H](C)CN(C)C`, with -0.686%.
On the same count and under the same terms, then `CNC(=O)Oc1ccccc1C(=O)Nc1ccccc1`, with -7.71%; and `O=C(CS(=O)C(c1ccccc1)c1ccccc1)NO` (stereo not drawn), with -1.93%; and `CN[C@H]1C[C@@H](N)[C@H](O)[C@@H](O[C@@H]2O[C@H](CO)[C@H](O)[C@@H]3OC4(O[C@H]23)O[C@H](C(N)CO)[C@H](O)[C@H](O)[C@H]4O)[C@@H]1O` (stereo partly drawn), with -7% and 5.21%.
Consider `CCNC1(c2cccs2)CCCCC1=O` (stereo not drawn), for which the max response in experiment [1] is -6.94%.
`CCCC(C)(COC(N)=O)COC(=O)NC1CC1` (stereo not drawn): the max response in experiment [1] is -23.5%.
Still for that read-out and setting: then `CC(C)(O)[C@@H]1[C@H]2OC(=O)[C@@H]1[C@]1(O)C[C@H]3O[C@]34C(=O)O[C@H]2[C@]14C`, with 0.436% and -3.57%; and `OC[C@@H](O)[C@H]1O[C@@H]2O[C@H](C(Cl)(Cl)Cl)O[C@@H]2[C@H]1O`, with 3.48%; and `OC(c1ccccc1)(c1ccccc1)C1CN2CCC1CC2` (stereo not drawn), with -22.3%.
The same measure, in the same setting: next, `CC(=O)O[C@H]1CC[C@@]2(C)C(=CC[C@@H]3[C@@H]2CC[C@]2(C)C(=O)CC[C@@H]32)C1`: -3.08%.
As to `Cc1cn(C[C@H](N)C(=O)O)c(=O)n(Cc2cc(-c3ccccc3)sc2C(=O)O)c1=O`, the outcome in experiment [1] and in experiment [2] was inactive.
Regarding `O=C(O)c1ccnc2cc(C(OCCN3CCCCC3)c3ccccc3Cl)[nH]c12` (stereo not drawn), the call in experiment [1], in experiment [3], in experiment [4] and in experiment [5] was inactive. In experiment [2], the max response is -0.205%.
Turning to `COc1cc2c(cc1OC)[C@@]13CCN4CC5=CCO[C@H]6CC(=O)N2[C@H]1[C@H]6[C@H]5C[C@H]43`, the max response in experiment [1] was 8.18% and 2.14%; in experiment [2] it was 1.02%.
Consider `C/C=C(\C)C(=O)OC1CC2C(C)(C)OC(=O)CC(OC(C)=O)C2(C)C2CC(OC(=O)C(C)C)C3(C)C(c4ccoc4)CC4OC43C12C` (stereo not drawn), for which the max response was 7.39% in experiment [1] and 0.059% in experiment [2]. The outcome in experiment [3] and in experiment [4] was “inactive [at 17.4 µM]” throughout.
Regarding `COC1CC(OC2CCC3(C)C(CCC4C3CCC3(C)C(C5=CC(=O)OC5)C(OC(C)=O)CC43O)C2)OC(C)C1OC1OC(CO)C(O)C(O)C1O` (stereo not drawn), the Potency in experiment [1] was 1.09 µM (active). The compound was called inactive in experiment [2].
In the case of `N#CC(OC1OC(COC2OC(CO)C(O)C(O)C2O)C(O)C(O)C1O)c1ccccc1` (stereo not drawn), the max response in experiment [1] was 9.88%. Moreover, the outcome in experiment [2] was inactive. Moreover, the outcome in experiment [3], in experiment [4] and in experiment [5] was “inactive [at 17.4 µM]” each time.
Take `Oc1ccc2c3c1O[C@H]1[C@H](N(CCCl)CCCl)CC[C@@]4(O)[C@@H](C2)N(CC2CC2)CC[C@]314`: the compound was called inactive in experiment [1] and in experiment [2].
Take `CC(=O)OC1CC(O)C(C)(C)C2CC(OC(C)=O)C3(C)C(CCC4(C)C(c5ccoc5)C(=O)C5OC543)C12C` (stereo not drawn): the max response in experiment [1] is 4.61%. The compound was called inactive in experiment [2].

Values taken from PubChem BioAssay (NCATS).
